Laboratory results as given in PubChem BioAssay AID624117 (National Center for Advancing Translational Sciences (NCATS), 2012).
Records with an inconclusive call do not appear. A number with no mark means an inactive call. Active and inactive are the calls of the source. The call rests on the fitted dose curve; in most records, active means well fitted curve in the direction sought with a large enough effect; inconclusive means small, poorly fitted or top-dose-only effect, or another doubt; inactive means no such curve, though single readings can be large or run the other way.

Experiment: qHTS Assay for Rab9 Promoter Activators: Hit Validation Using Renilla Luciferase Read-Out; on activation (negative = inhibition): % of control where 0% means no effect
Details: Huh7 NPC1 promoter Renilla luciferase reporter, 24 h; series mostly up to 76.9 µM; activation (negative = inhibition): at the top concentration
Excerpt: Niemann Pick Type C (NPC) is a rare neurodegenerative lipidosis that is characterized by lipid storage in the endosomal/lysosomal system. Treatment modalities for this devastating disease are currently non-existent due to the severe obstacles associated with accessing the central nervous system with proteins or genes. The majority of mutations causing NPC disease are missense mutations that are distributed throughout the length of the NPC1 protein, with the most prevalent being the I1061T allele. Although NPC1 mutant proteins may be functional, they are typically trapped in the ER due to misfolding. […] We have developed and optimized a cell based renilla luciferase reporter assay in 1536 well format for the identification of up-regulators of the mutant NPC1 promoter. This assay presents data on the validation of hits from the primary screen, which used a firefly luciferase read-out. NIH Chemical Genomics Center [NCGC] NIH Molecular Libraries Probe Production centers Network [MLPCN] MLPCN Grant: MH089375 Assay Submitter (PI): Yiannis A. Ioannou
Huh7 cells stably expressing NPC promoter-luciferase will be seeded at 1,500 cells/well in 5 uL in 1,536-well white opaque plates with 23 nL/well of compound in DMSO solution. The assay plates will be incubated at 37 deg C for 24 hours, after which 3 uL/well BriteLite plus luciferase detection reagent mixture (Perkin Elmer) will be added. Luminescence signal will be measured in a ViewLux plate reader (Perkin Elmer) after a 10 minute incubation at the room temperature.
Potency means the concentration at half of the fitted maximal effect.

SMILES | activation (negative = inhibition) | Potency
Cc1ccc(NC(=O)COC(=O)C2C3CC4OC(=O)C2C4C3)cc1Cl (stereo not given) | -7.4% | 
Nc1c(N(CCO)C(=O)/C=C/c2ccco2)c(=O)[nH]c(=O)n1Cc1ccccc1 | -0.0645% | 
Nc1ccc(C(=O)Nc2ccccc2N)cc1 |  | 8.23 µM (active)
CCOC(=O)CSc1nc2cc3c(cc2cc1C#N)OCO3 | 2.66% | 
CCCC(C)NC(=O)c1ccc(OCc2ccc(Cl)cc2)c(OC)c1 (stereo not given) | -10.1% | 
CCN(C(=O)COC(=O)c1ccc(C=O)cc1)c1c(N)n(Cc2ccccc2)c(=O)[nH]c1=O | 4.76% | 
CC1(C)CC(=O)c2c(O)c(-c3ccccc3)c(=O)n(-c3ccccc3)c2C1 | -3.78% | 
Cc1cc(C)cc(N(CC(=O)NC2CCCC2)C(=O)CNC(=O)c2ccco2)c1 | 13.6% | 
O=C(CCCN1C(=O)C(c2ccccc2)Oc2cccnc21)Nc1ccccc1Cl (stereo not given) | 3.99% | 
Cc1ccc(C(=O)c2cn[nH]c2-c2ccccc2O)cc1 | -8.79% | 
O=C(O)CSc1nnc(-c2ccncc2)n1CCc1ccccc1 | -6.59% | 
CCOc1ccc(CNC(=O)C2CCCN(S(C)(=O)=O)C2)cc1OC (stereo not given) | -4.35% | 
Cc1ccc(C(=O)c2cncc(Br)c2)cc1 | 7.59% | 
Cc1nc(-c2ccc(S(=O)(=O)Oc3ccc(Cl)cc3Cl)s2)cs1 | -49.3% | 
O=C(CCS(=O)(=O)c1ccccc1)Nc1ccc(-c2nc3ccccc3s2)cc1 | 1.79% | 
COc1ccc(-c2csc(Nc3ncccn3)n2)cc1C | -0.405% | 
CC(Sc1ncnc2c1cnn2-c1ccccc1)C(=O)Nc1ccc(N2CCOCC2)cc1 (stereo not given) | -7.01% | 
Cc1ccc2nc(NC(=O)CCn3cccc3)sc2c1 | -34.5% | 
CC(=O)[C@@H]1[C@@H](C(=O)c2ccc(C)cc2)[C@]2(C(=O)Nc3ccccc32)[C@H]2C=Cc3cc(F)ccc3N12 | 2.81% | 
Nc1ccccc1C(=O)N/N=C1/C2CN3CCN(C2)CC1(Cc1ccccc1)C3 | -14.9% | 

SMILES | activation (negative = inhibition) | Potency
COCCNC(=O)C1CCC(CNS(=O)(=O)c2ccc(F)cc2)CC1 (stereo not given) | -8.21% | 
COc1ccccc1NC(=S)NCc1ccc(Cl)cc1 | 1.13% | 
CCCN(CCC)CCCNC(=O)c1cc2cc3ccc(Cl)cc3nc2o1 | -30.2% | 
C=CCn1c(C)nnc1SCC(=O)Nc1nccs1 | -1.57% | 
COc1ccc(-c2cc(C(=O)Nc3ccccc3F)on2)cc1 | 1.74% | 
Fc1ccc(-c2nc3nc4ccccc4nc3n2Cc2ccco2)cc1 | -83.1% | 
C=CCOC(=O)N1CCN(c2cccc(C(F)(F)F)c2)CC1 | -2.4% | 
Cc1ccc(S(=O)(=O)N2CCN(c3cnn(C)c(=O)c3Cl)CC2)cc1 | -10.5% | 
Cc1c(C(O)CN2CCN(Cc3ccc4c(c3)OCO4)CC2)c2ccccc2n1C (stereo not given) | 11.6% | 
Cc1ccc(NC(=O)c2ncc(Cl)c(Cl)c2Cl)cc1C | -49.1% | 
N#C/C(=N\Nc1ccc(Cl)cc1)C(=N)N1CCCCC1 | -5.18% | 
Cn1c(SCc2ccccc2)nnc1-c1cnccn1 | 13.7% | 
COCCNC(=O)CN1C(=O)NC(c2ccccc2)(c2ccccc2)C1=O | 2.14% | 
O=C(C[N+]1(CC#Cc2ccccc2)CCCCC1)c1ccccc1 | 5.82% | 
Cc1cccc(N2CCN(C(=S)c3ccccc3)CC2)c1 | 1.13% | 
COC(=O)c1sccc1NC(=S)OC | -7.79% | 
Cc1ccc(C#N)c(SCC(=O)Nc2nccs2)n1 | -0.351% | 
COCCNC(=O)Cn1nc(-c2ccccc2)c2ccccc2c1=O | -22.4% | 
CC(=O)NC(=S)Nc1ccc2oc(-c3cc(F)c(F)cc3Cl)nc2c1 | 0.138% | 
O=C(CSc1nnc(-c2ccccn2)o1)Nc1ccccc1Cl | -3.21% | 
